The values below come from PubChem BioAssay (NCI).

The structures appear in SMILES notation. Compounds without any hit were thinned out: in the full panel of roughly 79,000, 15% have a hit. A number with no mark means an inactive call. The source made the active and inactive calls. Rule as the data show it: active = growth inhibition above about 70%; inactive = the rest.

This experiment in a line: NCI Yeast Anticancer Drug Screen. Data for the rad50 strain (AID 155).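 Also: 0% = growth of vehicle-only cultures of the same strain.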 The settings on record: S. cerevisiae rad50 strain growth inhibition, stronger effect = higher value. The procedure:
Growth inhibition of yeast strains with defined genetic alterations is measured as a screen for potential anti-cancer activity. Selected strains with alterations in DNA damage repair or cell cycle control were exposed to compounds and growth inhibition was measured relative to vehicle treated controls. The strain used in this assay is rad50

The mark [1] stands for this setting: at 5.0 µM (retest, dose inferred, filed as 0.5).
[2] abbreviates: at 50.0 µM (retest, dose inferred, filed as 5.0).

For `CC[C@@]1(OC(=O)CCC(=O)O)C(=O)OCc2c1cc1n(c2=O)Cc2cc3ccccc3nc2-1`, the growth inhibition is 79% (active) (at 1.2 µM); 86% (active) (at 3.7 µM); 85% (active) under setting [1]; 91% (active) (at 11.0 µM); 94% (active) (at 33.0 µM); 94% (active) under setting [2]. In addition, the growth inhibition reads like this: (at 50.0 µM) 80.7% (active); (at 100.0 µM) 94% (active).
On to `S=c1nc(Cl)cc2[nH]c(Cl)cn12`, for which the growth inhibition runs as follows: (at 1.2 µM) 7%; (at 3.7 µM) 9%; under setting [1], -132%; (at 11.0 µM) 27%; (at 33.0 µM) 73% (active); under setting [2], 75% (active). In addition, the growth inhibition (at 50.0 µM) was 78.8% (active) and the growth inhibition (at 100.0 µM) was 98% (active).
Regarding `CN(CC(=O)O)c1ccc(/C=C/c2ccnc3ccccc23)cc1`, the growth inhibition (at 1.2 µM) is -1%; the growth inhibition (at 3.7 µM) is -1%; the growth inhibition under setting [1] was 23%; the growth inhibition (at 11.0 µM) was 2%; the growth inhibition (at 33.0 µM) is 11%; the growth inhibition under setting [2] was 24%. Also, the growth inhibition is, setting by setting: (at 50.0 µM) 14.7%; (at 100.0 µM) 31%.
For `CCOC(=O)C(NC(=O)CC)(N1CCN(c2cc3c(cc2F)c(=O)c(C(=O)O)cn3C2CC2)CC1)C(F)(F)F` (stereo not given), the growth inhibition is 0% (at 1.2 µM); 5% (at 3.7 µM); -10% under setting [1]; 47% (at 11.0 µM); 90% (active) (at 33.0 µM); 61% under setting [2]. The growth inhibition reads like this: (at 50.0 µM) 91.5% (active); (at 100.0 µM) 97% (active).
For `Nc1cc(S(N)(=O)=O)ccc1SSc1ccc(S(N)(=O)=O)cc1N`, the growth inhibition is 5% (at 1.2 µM); 8% (at 3.7 µM); 13% under setting [1]; 22% (at 11.0 µM); 33% (at 33.0 µM); 52% under setting [2]. The growth inhibition by setting is: (at 50.0 µM) 71.6% (active); (at 100.0 µM) 71% (active).
